# Screens as filed in PubChem BioAssay.
# IMPase inh – cell-permeable inhibitors of inositol monophosphatase (IMPase). CHO-M1 cells, IP1 accumulation, HTRF TR-FRET ratio. inhibition (IP1 accumulation), % at 46.1 µM. 120,000 tested, under 10 active. AID 901; active = well fitted curve in the direction sought with a large enough effect in the signal ratio, not every such curve was filed as active; inconclusive = small, poorly fitted or top-dose-only effect, or a change in a side signal; inactive = no such curve, though single readings can be large or run the other way; the % refers to the signal ratio;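 also: cells stimulated with carbachol in lithium chloride buffer; higher means more IMPase inhibition seen as more IP1 and lower FRET ratio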
# Target sequence (P97697 whole entry, looked up): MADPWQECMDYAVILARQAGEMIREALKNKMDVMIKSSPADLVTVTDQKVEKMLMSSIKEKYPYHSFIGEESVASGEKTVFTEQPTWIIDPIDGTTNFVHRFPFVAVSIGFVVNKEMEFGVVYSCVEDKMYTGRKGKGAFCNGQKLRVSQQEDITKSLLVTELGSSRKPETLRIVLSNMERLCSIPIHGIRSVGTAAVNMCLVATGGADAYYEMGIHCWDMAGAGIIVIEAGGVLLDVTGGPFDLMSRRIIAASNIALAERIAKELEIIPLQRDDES
#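 In this qHTS, compounds (final up to 46 uM) act on CHO-M1 cells that are then activated through the M1 receptor with carbachol, in pH 7.4 buffer containing 50 mM LiCl, for 30 min. IP1 accumulation is quantified by the IP-One immunoassay.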
# ALDH1A1 inh – inhibitors of human aldehyde dehydrogenase 1A1; P00352; Purified ALDH1A1, NADH fluorescence, propionaldehyde substrate; Potency, µM (series often up to 75.3 µM), most hits filed as inhibitors; 220,000 compounds, 7.3% hits; active = well fitted inhibition curve with a large enough effect, not every such curve was filed as active; inconclusive = small, poorly fitted or top-dose-only effect, or another doubt; inactive = no such curve, though single readings can be large or run the other way
# HPGD block – HPGD (human) dehydrogenase inhibition. 150,000 compounds, 4.3% hits. purified HPGD, NADH fluorescence kinetic, PGE2 substrate. Potency, µM, actives largely listed as inhibitors. P15428. AID 894; active = well fitted inhibition curve with a large enough effect, not every such curve was filed as active; inconclusive = small, poorly fitted or top-dose-only effect, or another doubt; inactive = no such curve, though single readings can be large or run the other way
# Target sequence (P15428 whole entry, looked up): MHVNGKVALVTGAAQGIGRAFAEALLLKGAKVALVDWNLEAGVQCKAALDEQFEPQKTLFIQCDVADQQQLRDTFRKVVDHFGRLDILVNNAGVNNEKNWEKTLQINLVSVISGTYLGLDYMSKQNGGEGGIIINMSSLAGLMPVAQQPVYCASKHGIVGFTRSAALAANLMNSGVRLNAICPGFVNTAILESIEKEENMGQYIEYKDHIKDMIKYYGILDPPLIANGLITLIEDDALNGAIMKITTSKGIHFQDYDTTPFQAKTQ
#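 20 nM HPGD preincubated 15 min at room temperature with compound in 50 mM Tris-HCl pH 8, 0.01% Tween 20. Started with 1 mM NAD+ and 30 uM prostaglandin E2; NADH fluorescence (360/450 nm) read 5 times over 30-s intervals, last minus first.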
# HTT cytoprotect – cytoprotection in Huntington HTT-Q103 PC12 cell model; PC12 HTT-Q103 induced, cytoprotection, ATP luminescence, 40 h; Potency, µM (highest dose often 56.4 µM), most hits filed as activators; 230,000 compounds, 0.14% hits; also: nearly all actives have a fitted effect of over 45% in size
#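 Cells were plated at 1500 per well in phenol red-free DMEM with 5% equine and 5% calf serum. Tebufenozide (100 nM final) and compounds were added, then ATPlite reagent, and luminescence was read.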
# HTT aggregate – inhibitors of mutant huntingtin aggregate formation in PC12 cells. PC12 HttQ103-GFP aggregates, Acumen cytometry, 40 h. Potency, µM (top dose mostly 46.1 µM), hits mostly inhibitors. 220,000 compounds, 1.1% hits. AID 1688; also: nearly all actives have a fitted effect of over 60% in size
#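 Read-out: GFP aggregate count by laser scanning cytometer (488 nm excitation, 500-530 nm emission, 1–25 µm objects >6 SD above background). Cells: PC12, inducible HTTex1-Q103-GFP, 100 nM tebufenozide; compounds titrated.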
# IMPase Li cell – IMPase inhibition in cells with lithium potentiation | 210,000 compounds, 0.35% hits | Potency, µM (doses to about 59.4 µM), actives largely listed as inhibitors | AID 1457 | CHO-M1 cells, IP1 TR-FRET (IP-One), carbachol + lithium;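 also: IP1 builds up when IMPase is blocked and the TR-FRET signal falls; nearly all actives have a fitted effect of over 50% in size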
#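 Readout is a homogeneous TR-FRET IP1 immunoassay (Ex 320, Em 665 and 620), where raised cytosolic IP1 lowers signal. Cells were CHO-M1 treated 30 min at 37C with test compounds plus a little lithium; AC50 values came from Hill-equation fitting.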
# Hits are given with their value; . = inactive; ? = inconclusive; / = no result shown; [ ] = another dose, or the depositor's remark. Hits are enriched below; roughly 9.4% of the tested compounds scored in any of these assays. Unless noted, calls follow the shape of the dose curve; as a rule, active = well fitted curve in the direction sought with a large enough effect; inconclusive = small, poorly fitted or top-dose-only effect, or another doubt; inactive = no such curve, though single readings can be large; an effect the other way counts as inactive or inconclusive.
SMILES,IMPase inh,ALDH1A1 inh,HPGD block,HTT cytoprotect,HTT aggregate,IMPase Li cell
Cc1ccc(S(=O)(=O)N2CCN(C(=O)CSc3nc4ccccc4c(=O)[nH]3)CC2)cc1,.,3.16µM,.,.,.,?
COc1ccc(O)c(C(=O)c2cnn(C(=O)c3cc(C)oc3C)c2)c1,.,3.5µM,.,.,.,.
O=C(O)CCN1C(=O)c2ccc(NC(=O)Cc3ccc(Cl)cc3)cc2C1=O,/,?,/,.[10 µM],.[9.22 µM],.
Cn1c(SCC(=O)N/N=C/C=C\c2ccco2)nc2ccccc21,.,6µM,20µM,.,.,.
CC1CCCCC1NC(=O)CCCn1c(=S)[nH]c2ccccc2c1=O (centres undefined),/,.,/,.,.,.
C[N+]1(C)C[C@@H](O)C[C@@H]1C(=O)[O-],.,.,.,.,/,.
Cc1c(CN(C)C(=O)c2sc3cc(Cl)ccc3c2Cl)cnn1C,.,?,20µM,.,?,.
CC(=O)/C(=N/Nc1ccccc1[N+](=O)[O-])N1CCCc2ccccc21,/,/,/,/,11.2µM,/
C[C@H]1C[C@@H]2[C@@H]([C@@H](O)C[C@@]3(C)[C@H]2CC[C@]3(O)C(=O)CO)[C@@]2(C)C=CC(=O)C=C12,.,?,.,.,.,.
N#Cc1c(-c2ccc(F)cc2)noc1N,.,.,.,?,.,.
CCc1ccc(Oc2c(C(F)(F)F)oc3c(CN4CCN(CC)CC4)c(O)ccc3c2=O)cc1,.,/,/,/,/,/
C=CCC1Cc2c(cccc2[N+](=O)[O-])C(CC=C)N1 (centres undefined),/,15.8µM,/,.[10 µM],.[9.22 µM],.
Cc1ccccc1OCc1nc2ccccc2c(=O)n1/N=C/c1ccco1,.,?,.,.[10 µM],22µM,.
CCOc1ccc(S(=O)(=O)Nc2ccc(C(=O)N/N=C(\C)c3ccc(-n4ccnc4)cc3)cc2)cc1,.,15.8µM,.,.,.[9.22 µM],.
Cc1ccc(S(C)(=O)=O)cc1S(=O)(=O)Nc1ccccc1,/,.,.,.[10 µM],.,.
COc1ccc(C(=O)N2CCC[C@@]3(CCN(CC(C)C)C3)C2)cc1,/,.,.,.,/,.
CCCCn1c(NC(=O)c2ccc(Br)o2)c(S(=O)(=O)c2ccccc2)c2nc3ccccc3nc21,?,?,?,.,?,10µM
CCOC(=O)c1c(NC(=O)/C=C/c2ccc(C(C)C)cc2)sc2c1CCC2,.,/,/,/,/,/
Cc1ccc(S(=O)(=O)n2nc(OC(=O)c3ccco3)cc2N)cc1,/,/,/,.[10 µM],/,/
C=C1c2ccccc2O[C@H](C(=O)OCC)C1OC (mixture of isomers),/,32µM,.,.,/,.
CCOC(=O)c1sc(-c2ccc(Br)cc2)cc1N,.,.,.,.,.,.
COc1cc2c(cc1OC)C(CC#N)=NC(C)(C)C2,.,2µM,.,.[10 µM],?,.
CN(C(=O)CCl)C1CCCc2ccccc21 (centres undefined),/,0.4µM,/,.,?,.
CC1(C)CC(=O)C(N=Nc2cccc(S(=O)(=O)N3CCOCC3)c2)=C(O)C1,/,/,/,.[10 µM],.[9.22 µM],/
COc1cccc(N2CCN(C3CC(=O)N(c4ccc(C)c(Cl)c4)C3=O)CC2)c1 (centres undefined),.,?,.,.[0.074 µM],.,.
SMILES,IMPase inh,ALDH1A1 inh,HPGD block,HTT cytoprotect,HTT aggregate,IMPase Li cell
CCOC(=O)Cc1ccc(NS(=O)(=O)c2ccc(SC)cc2)cc1,.,8.91µM,.,.,.,.
COc1ccc(CCNC(=O)CSc2ccc(-c3ccco3)nn2)cc1,/,3.16µM,/,.,.,.
CC(C)C(C)NC(=O)CSc1nc2scc(-c3ccco3)c2c(=O)n1-c1ccccc1 (centres undefined),.,7.9µM,?,.,.,.
NC(=O)Cn1nnc(-c2ccc(CN3CCCCC3)cc2)n1,/,.,/,.[10 µM],.[9.22 µM],.
Cc1ccc(NC(=S)N2CCC(c3ccc(C)cc3)C2)cc1 (centres undefined),/,28.2µM,/,.,/,.
Cc1cccc(Sc2ccc([N+](=O)[O-])cn2)c1,/,.,.,/,.,.
C/C(N)=C(/C#N)C(=O)CSc1nncn1-c1ccccc1,/,.,/,.[10 µM],.,.
COc1ccccc1-c1n[nH]c(=S)o1,?,?,.,.[10 µM],.,?
CCc1ccc(C(=O)CC2(O)C(=O)N(CCc3ccccc3)c3ccc(Cl)cc32)cc1 (centres undefined),.,/,/,/,/,/
